# Screens: PubChem, National Center for Advancing Translational Sciences (NCATS)
# This is a sample that favours compounds with a hit; in the whole collection about 4.2% have one here.
# Sfp inh: blocks B. subtilis Sfp PPTase activity | 310,000 compounds, 3.5% hits | AID 1490 | Potency, µM, for the others: largest response in the series, negative = inhibition, usual class: inhibitors | Q9F4F7 | Biochemical Sfp PPTase activity, qHTS;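 also: the enzyme is Sfp with the accession as filed and its product quenches rhodamine fluorescence; potency is read from the fitted curve at half-maximal effect; 0% = enzyme reaction without inhibitor and -100% = no enzyme wells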
#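 After 15 min at room temperature with compound, 15 nM Sfp received 5 uM rhodamine-CoA plus 12.5 uM BHQ-2-ybbR (50 mM Hepes pH 7.6, 10 mM MgCl2). Rate came from the fluorescence difference over 30 min, ex 525/em 598 nm.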
# TCR activator: activates T cell receptor signaling; 330,000 tested, under 10 active; Potency, µM (series often up to 9.22 µM), for the others: at the highest dose activation of IL-2 secretion, most hits filed as activators; primary human leukocytes, anti-CD3, IL-2 HTRF, 48 h; also: % of control where 0% means no effect
#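 48 hr co-incubation of compounds, a-CD3 beads and primary human leukocytes; IL-2 quantified homogeneously by HTRF with anti-IL-2 K and d2 conjugates.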
# uPA generation: blocks generation of uPA at the cell surface; Potency, µM (doses to about 38.3 µM), for the others: at the highest dose activity change, negative = inhibition, actives largely listed as inhibitors; 330,000 compounds, 0.31% hits; cell surface uPA generation assay, qHTS; active = well fitted inhibition curve with a large enough effect; inconclusive = small, poorly fitted or top-dose-only effect; inactive = no such curve, though single readings can be large or run the other way; tested in mouse RAW 264.7 cells; also: potency is read from the fitted curve at half-maximal effect; % is scaled to controls: 0 for no effect and ±100 for the full control effect; nearly all actives have a fitted effect of over 55% in size
# ClpP mod: qHTS Assay for Activators of ClpP; Potency, µM (series often up to 57.5 µM), for the others: at the highest dose activity change, negative = active; ATP-dependent Clp protease proteolytic subunit (Bacillus subtilis (strain 168)), P80244; 340,000 compounds, 1.9% hits; AID 651965, 2013; purified B. subtilis ClpP, FRET peptide cleavage, 20 min; active = well fitted falling curve with a large enough effect; inconclusive = small, poorly fitted or top-dose-only effect; inactive = no such curve, though single readings can be large or run the other way; also: potency is read from the fitted curve at half-maximal effect; the source files actives as falling curves though it sought activators and does not explain the sign; nearly all actives have a fitted effect of over 65% in size
#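 ClpP 10 microg/mL final, pH 8 Tris/KCl buffer with BSA, glycerol, Tween-20; compound pinned in; FRET-FV substrate; RT 20 min; Ex320/Em430; ΔFRET vs ADEP 5.8 microM, DMSO, no enzyme.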
# The depositor's hits bear a star; ? = inconclusive; nt = no result given; ! = not confirmed by another sample; [ ] = dose if it differs, or a comment. Unless noted, calls follow the shape of the dose curve; as a rule, active = well fitted curve in the direction sought with a large enough effect; inconclusive = small, poorly fitted or top-dose-only effect, or another doubt; inactive = no such curve, though single readings can be large; an effect the other way counts as inactive or inconclusive.
SMILES,Sfp inh,TCR activator,uPA generation,ClpP mod
C=CCn1c(O)c(C(C)=NCCCN(C)C)c(=O)[nH]c1=O,14.9%,0.1%,8.5%,14.1µM*
COc1ccccc1N1C(=O)NC(=O)/C(=C/c2ccc3c(c2)Cc2ccccc2-3)C1=O,50.1µM*,2.1%[46.1 µM],3.0%,nt
O=C1C=CCC(/C=C/c2ccccc2)O1 (stereo unspecified),8.3%,0.2%,1µM*,-0.2%
c1ccc(-c2cc3c(nc2-c2ccccc2)CCNC3)cc1,11.8%,nt,nt,nt
CCOC(=O)c1ccccc1NC(=O)N(Cc1ccc(CC)cc1)Cc1cn[nH]c1-c1ccc(OC)cc1,nt,nt,nt,35.5µM*
CCOP(=O)(OCC)C(NC(=O)c1cccc(C)c1)C(Cl)(Cl)Cl (stereo unspecified),7.9%,-2.6%,7.6%,3.3%
CC(=O)O[C@@]12CO[C@@H]1C[C@H](O)[C@@]1(C)C(=O)[C@H](O)C3=C(C)[C@@H](OC(=O)[C@H](O)[C@@H](NC(=O)c4ccccc4)c4ccccc4)C[C@@](O)([C@@H](OC(=O)c4ccccc4)C12)C3(C)C (stereo partly specified),11.2µM*,6.0%,0.447µM*,0.7%
COc1cccc(-n2c(C)nc3ccccc3c2=O)c1,6.0%,6.9%,1.6%,-3.6%
COCCN1C(=O)NC(=O)/C(=C\c2ccc(Br)cc2)C1=O,50.1µM*,1.6%,-9.4%,0.3%
COc1ccc(C(=O)Oc2cccc3cccnc23)cc1S(=O)(=O)N1CCOCC1,44.7µM*,-7.8%,-0.7%,0.3%
CC(=O)Oc1ccc(Cl)c2cccnc12,22.0%,nt,nt,nt
CC1O[C@@H](OC2CC[C@@]3(C=O)C4CC[C@]5(C)C(C6=CC(=O)OC6)CC[C@@]5(O)C4CC[C@]3(O)C2)C(O)C(O)C1O (stereo partly specified),3.2%,nt,nt,nt
O=C1C=C2C=CC3C[C@@]2(O1)C1CCCCN31 (stereo partly specified),14.7%,nt,nt,nt
Cc1cc2c(cc(C(=O)N3CCC(C(=O)NC4CCCC4)CC3)n2Cc2c(F)cccc2Cl)o1,50.1µM*,3.1%,-25.5%,1.1%
C[C@]12CC[C@H]3[C@@H](CC[C@@]45O[C@@H]4C(=O)C(C#N)C[C@]35C)[C@@H]1CC[C@@H]2O (stereo partly specified),26.0%,nt,nt,nt
CC1Oc2cc3c(-c4c(O)cc(O)c5c(O)c6c(cc45)OC(C)C(C)C6=O)c(O)cc(O)c3c(O)c2C(=O)C1C (stereo unspecified),15.1%,1.1%,5.62µM*,0.4%
COC(=O)CN1CN(c2ccccc2)C2(CCN(Cc3ccc4ccccc4c3)CC2)C1=O,70.8µM*,nt,nt,nt
COP(N)(=O)SC (stereo unspecified),-7.9%,nt,nt,nt
O=C(NCCc1ccccc1)[C@@H]1CC=C[C@@H]2CCN(Cc3ccc(Cl)c(Cl)c3)C(=O)[C@@H]21,nt,2.1%,?,2.5%
C[C@]12CC[C@H](O)C[C@H]1CCC1C2CC[C@]2(C)[C@@H](c3ccc(=O)oc3)C[C@H]3O[C@]132 (stereo partly specified),0.4%,nt,nt,0.0%
COc1ccc(C(CNC(=O)Cc2ccc(Cl)c(Cl)c2)N2CCCCC2)cc1 (stereo unspecified),4.4%,-7.4%,-11.1%,-8.3%
Nc1cccc2cccc([N+](=O)[O-])c12,nt,7.0%,-4.0%,15.8µM*
O=C1NC(=O)C(=Cc2ccc(-c3ccc(F)cc3O)o2)C(=O)N1,50.1µM*,-6.0%,-9.5%,4.0%
C[C@@H]1C[C@H]2[C@@H]3CCC4=CC(=O)C=C[C@]4(C)[C@@]3(Cl)[C@@H](O)C[C@]2(C)[C@@]1(OC(=O)c1ccco1)C(=O)CCl,nt,3.9%,?,0.1%
COc1cc(C=C2C(=O)NC(=O)NC2=O)cc(OC)c1OC,31.6µM*,-5.2%,12.0%,2.5%
SMILES,Sfp inh,TCR activator,uPA generation,ClpP mod
CCOc1ccc(OCC)c(NC(=O)CN2CCN(c3ccc(C)cc3C)CC2)c1,31.6µM*,-5.0%[46.1 µM],-4.0%,-0.4%
Cc1c(C=C2C(=O)N(C)C(=S)N(C)C2=O)c2ccccc2n1CC(=O)NCC1CCCO1 (stereo unspecified),50.1µM*,3.8%,3.5%,0.3%
O=[N+]([O-])c1cc(C(F)(F)F)c(Cl)c([N+](=O)[O-])c1Nc1ncc(C(F)(F)F)cc1Cl,nt,nt,nt,-0.8%
CCC(C)N1C(=O)/C(=C\c2cnc(N(C)C)nc2)C(=O)NC1=S (stereo unspecified),50.1µM*,-3.7%,4.6%,nt
NC1CCc2cc(O)c(O)cc2C1 (stereo unspecified),39.8µM*,-12.2%,-0.9%,2.9%
COc1ccc(-n2c(=S)[nH]c3c(sc(=S)n3-c3ccccc3)c2=O)c(OC)c1,14.1µM*,-15.3%,-1.9%,11.2µM*
Nc1ccccc1C(=O)OC1CSC1,9.4%,1.8%,7.2%,28.2µM*
NC(CO)Cc1ccccc1 (stereo unspecified),9.1%,nt,nt,nt
CCOC(=O)c1ccc(-n2c(N)c(C(=O)NCC3CCCO3)sc2=S)cc1 (stereo unspecified),31.6µM*,0.1%,-1.9%,-0.4%
CCCCCCCCCOc1ccc2[nH]cc(CCN)c2c1,50.1µM*,nt,nt,nt
Cc1ccc(N2C(=O)/C(=C/c3ccc(CN(CCC#N)S(C)(=O)=O)o3)C(=O)NC2=S)cc1C,22.4µM*,nt,nt,nt
